This is a sample that favours compounds with a hit; in the whole collection about 11% have one here.
PNC assembly inh: blocks assembly of the perinucleolar compartment; PC3M PTB-GFP, PNC prevalence imaging, 16 h; hits give low values; AID 2417; activity change (PNC), negative = inhibition, % at 10 µM; 140,000 compounds, 3.1% hits;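 active = readout at or below -70, meaning at least 70% loss of cells showing the perinucleolar compartment, a nuclear body marking cancer cells; inconclusive = readout between -30 and a set limit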
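Read-out is percentage of cells bearing a perinucleolar compartment, from automated 20x imaging of fixed, Hoechst-stained PC3M PTB-GFP cells. Cells were seeded 4 h, then exposed 16 h to compound (23 nl of library stock) in duplicate plates.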
IMPase cell inh: membrane-permeable compound that blocks inositol monophosphatase. P97697. CHO-M1 cells, IP1 accumulation, HTRF TR-FRET ratio. inhibition (IP1 accumulation), % at 46.1 µM. 120,000 tested, under 10 active; active = well fitted curve in the direction sought with a large enough effect in the signal ratio, not every such curve was filed as active; inconclusive = small, poorly fitted or top-dose-only effect, or a change in a side signal; inactive = no such curve, though single readings can be large or run the other way; the % refers to the signal ratio;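 note: cells stimulated with carbachol in lithium chloride buffer; higher means more IMPase inhibition seen as more IP1 and lower FRET ratio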
Target sequence (P97697 whole entry, looked up): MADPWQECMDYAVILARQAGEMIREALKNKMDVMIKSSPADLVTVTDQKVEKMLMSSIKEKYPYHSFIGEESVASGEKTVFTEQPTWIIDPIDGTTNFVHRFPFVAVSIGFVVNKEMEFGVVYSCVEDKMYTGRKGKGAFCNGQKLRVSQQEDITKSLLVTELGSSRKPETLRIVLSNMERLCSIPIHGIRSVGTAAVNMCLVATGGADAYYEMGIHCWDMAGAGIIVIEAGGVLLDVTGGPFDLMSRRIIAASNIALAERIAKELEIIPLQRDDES
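Seeded CHO-M1 cells were dosed with compound at up to 46 uM, stimulated with carbachol for 30 min, then lysed in IP-One detection reagents. Higher IP1 lowers the TR-FRET signal.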
ALDH1A1 inh: inhibitors of human aldehyde dehydrogenase 1A1 | 220,000 compounds, 7.3% hits | Potency, µM (highest dose often 75.3 µM), actives largely listed as inhibitors | P00352 | Purified ALDH1A1, NADH fluorescence, propionaldehyde substrate
HPGD block: HPGD (human) dehydrogenase inhibition | P15428 | purified HPGD, NADH fluorescence kinetic, PGE2 substrate | Potency, µM, hits mostly inhibitors | 150,000 compounds, 4.3% hits
Target sequence (P15428 whole entry, looked up): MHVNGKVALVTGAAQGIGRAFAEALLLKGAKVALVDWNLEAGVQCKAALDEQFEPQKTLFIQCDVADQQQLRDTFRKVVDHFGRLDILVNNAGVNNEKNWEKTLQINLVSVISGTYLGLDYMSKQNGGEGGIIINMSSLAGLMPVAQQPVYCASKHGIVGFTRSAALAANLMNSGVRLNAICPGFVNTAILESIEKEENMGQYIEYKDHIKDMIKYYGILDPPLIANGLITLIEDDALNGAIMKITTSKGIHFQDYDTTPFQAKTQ
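NADH formation kinetics: reaction with 30 uM PGE2 and 1 mM NAD+ (final), 20 nM enzyme, Tris-HCl pH 8 with Tween 20, after 15 min compound preincubation at room temperature. Fluorescence change, last versus first of five reads.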
IMPase Li cell: membrane-permeable IMPase blocker, potentiated with lithium; CHO-M1 cells, IP1 TR-FRET (IP-One), carbachol + lithium; Potency, µM (doses to about 59.4 µM), usual class: inhibitors; 210,000 compounds, 0.35% hits; AID 1457; active = well fitted inhibition curve with a large enough effect; inconclusive = small, poorly fitted or top-dose-only effect; inactive = no such curve, though single readings can be large or run the other way;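 note: IP1 builds up when IMPase is blocked and the TR-FRET signal falls; nearly all actives have a fitted effect of over 50% in size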
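IP1 accumulation measured by competitive TR-FRET in lysed CHO-M1 cells after 30 min compound exposure at 37C, with a small lithium addition to potentiate weak responses. Hill-equation AC50 from ratio and donor-channel data.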
A number is an active result; [ ] = dose if it differs, or a comment. Unless noted, calls come from the whole dose curve; as a rule, active = well fitted inhibition curve with a large enough effect (not every such curve was filed as active); inconclusive = small, poorly fitted or top-dose-only effect, or another doubt; inactive = no such curve, though single readings can be large or run the other way.

CC(=O)Nc1ccc(S(=O)(=O)N[C@H](C(=O)O)C(C)C)cc1 was read as PNC assembly inh inactive, IMPase cell inh inactive, ALDH1A1 inh 10µM, HPGD block inactive and IMPase Li cell inactive.
Screening CC(=O)C(Sc1ccc2nnc(-c3ccc(F)cc3)n2n1)C(C)=O returned PNC assembly inh inactive, IMPase cell inh inactive, ALDH1A1 inh inconclusive, HPGD block inconclusive and IMPase Li cell inactive.
CCCS(=O)(=O)N1CCN(Cc2ccccc2OCC)CC1 was read as PNC assembly inh -85, IMPase cell inh inactive, ALDH1A1 inh inactive, HPGD block inactive and IMPase Li cell inactive.
Screening c1ccc(C2=Nc3ccccc3SC2c2nc3ccccc3[nH]2)cc1 (configuration not stated) returned PNC assembly inh inactive, IMPase cell inh inactive, ALDH1A1 inh inconclusive, HPGD block 35µM and IMPase Li cell inactive.
`CC1CN(C(=O)N2CCCCC2)CCN1C(=O)N1CCCCC1` (configuration not stated) gave ALDH1A1 inh inactive and IMPase Li cell inactive.
Screening CC(=O)OC1CC2C(C)(C)CCC(=O)[C@@]2(C)C2CC[C@@]3(C)C(c4ccoc4)OC(=O)C4OC43[C@]12C (some centres not stated) returned ALDH1A1 inh inactive, HPGD block inactive and IMPase Li cell inactive.
Screening COC(=O)C1=C(C)NC(C)=C(C(=O)OC)C1c1ccc(N(C)C)cc1 returned PNC assembly inh inconclusive, IMPase cell inh inactive, ALDH1A1 inh inactive, HPGD block inactive and IMPase Li cell inactive.
`COCCn1c(SCC(=O)c2ccc3c(c2)OCCO3)nnc1-c1ccoc1C` gave PNC assembly inh inconclusive, IMPase cell inh inactive, ALDH1A1 inh 20µM, HPGD block inactive and IMPase Li cell inactive.
O=C(CCCOc1ccccc1)N1CCCCC1 was read as PNC assembly inh inactive, IMPase cell inh inactive, ALDH1A1 inh inactive, HPGD block 4µM and IMPase Li cell inactive.
Screening O=C(O)C1Nc2c(C(=O)N3CCOCC3)cccc2C2C=CCC12 (configuration not stated) returned PNC assembly inh inconclusive, IMPase cell inh inactive, ALDH1A1 inh inconclusive, HPGD block 25.1µM and IMPase Li cell inactive.
For CCOC(=O)N1CCN(C(=O)c2ccc(N(C)S(C)(=O)=O)cc2)CC1 the results were PNC assembly inh inactive, IMPase cell inh inactive, ALDH1A1 inh inactive, HPGD block inactive and IMPase Li cell inactive.
O=C(COC(=O)COc1ccc(Cl)cc1)NCc1cccs1 was read as PNC assembly inh inactive, IMPase cell inh inactive, ALDH1A1 inh inactive, HPGD block inconclusive and IMPase Li cell inactive.
`CCn1c(-c2ccc(C(C)(C)C)cc2)n[nH]c1=S` gave PNC assembly inh -89, IMPase cell inh inactive[1.84 µM], ALDH1A1 inh inconclusive, HPGD block inconclusive and IMPase Li cell inactive.
For COc1ccc(Cl)cc1N=Nc1ncc[nH]1 the results were IMPase cell inh inactive, ALDH1A1 inh inconclusive, HPGD block inactive and IMPase Li cell inactive.
COc1c(C)cc(C(=O)C2CCCN(C(=O)c3cc(C)nc(C)n3)C2)cc1C (configuration not stated) was read as ALDH1A1 inh inactive and IMPase Li cell inactive.
`COc1ccc(C(C)=O)cc1CSc1nc2cc(Cl)ccc2o1` gave PNC assembly inh inactive, IMPase cell inh inactive, ALDH1A1 inh 25µM, HPGD block inactive and IMPase Li cell inactive.
Screening CCOC(=O)C(NCc1ccccn1)(NC(=O)c1cccnc1)C(F)(F)F (configuration not stated) returned PNC assembly inh -86, IMPase cell inh inactive, ALDH1A1 inh inactive, HPGD block inactive and IMPase Li cell inactive.
`O=[N+]([O-])c1ccc(N2CCCCC2)nc1` gave PNC assembly inh inactive, IMPase cell inh inactive, ALDH1A1 inh inconclusive, HPGD block inactive and IMPase Li cell inactive.
COc1ccc(CNc2ncnc3ccc(-c4c(C)noc4C)cc23)c(OC)c1 was read as ALDH1A1 inh inactive and IMPase Li cell inactive.
Screening N#Cc1c(N)n(-c2cccc(Cl)c2)c2nc3ccccc3nc12 returned IMPase cell inh inactive.
For Clc1ccccc1-c1nccc(NCc2ccccc2)n1 the results were ALDH1A1 inh inconclusive and IMPase Li cell inactive.
`O=C(CSc1nnc(-c2ccco2)o1)N1c2ccccc2CCc2ccccc21` gave PNC assembly inh inactive, IMPase cell inh inactive, ALDH1A1 inh inactive, HPGD block inactive and IMPase Li cell inactive.
Screening Cc1cc(C=O)c(C)n1-c1ccc(N2CCOCC2)cc1 returned PNC assembly inh inactive, ALDH1A1 inh 3.2µM, HPGD block inactive and IMPase Li cell inactive.
Cc1ccc(S(=O)(=O)NNC(=S)NC(=O)c2ccc([N+](=O)[O-])cc2)cc1 was read as PNC assembly inh inactive, ALDH1A1 inh 18µM, HPGD block 28µM and IMPase Li cell inactive.
Screening C=CCN1C(=O)C(CC(=O)O)SC1=Nc1ccc(N=Nc2ccccc2)cc1 (configuration not stated) returned ALDH1A1 inh inactive and IMPase Li cell inactive.
For CNCc1ccccc1Sc1cc(O)ccc1O the results were PNC assembly inh inactive, ALDH1A1 inh 0.79µM, HPGD block 8.9µM and IMPase Li cell inactive.
Screening c1ccc(CCc2nn3c(Cn4cnc5ccccc54)nnc3s2)cc1 returned PNC assembly inh inactive, IMPase cell inh inactive, ALDH1A1 inh 3.5µM, HPGD block 16µM and IMPase Li cell inactive.
Screening O=C(NCCN1CCOCC1)c1csc2c1CCCCC2 returned PNC assembly inh inactive, IMPase cell inh inactive, ALDH1A1 inh inactive, HPGD block inactive and IMPase Li cell inactive.
Screening CCN1CCN(c2ncnc3c2cnn3-c2ccccc2)CC1 returned PNC assembly inh inconclusive, IMPase cell inh inactive, ALDH1A1 inh inconclusive, HPGD block inactive and IMPase Li cell inactive.
Screening Cc1c(C(=O)Nc2ccccc2-c2ccccc2)cccc1[N+](=O)[O-] returned PNC assembly inh inactive, IMPase cell inh inactive, ALDH1A1 inh inactive, HPGD block inactive and IMPase Li cell inactive.
Cc1cc(C#N)c(C)n1-c1cc(S(=O)(=O)N2CCOCC2)ccc1N1CCCC1 was read as PNC assembly inh inactive, IMPase cell inh inactive, ALDH1A1 inh 4.5µM, HPGD block 7.9µM and IMPase Li cell inactive.
For Cc1cccc(N(CC(=O)NCc2ccccc2)C(=O)Cn2nnc(-c3ccc(C)o3)n2)c1 the results were PNC assembly inh -84, IMPase cell inh inactive, ALDH1A1 inh inactive, HPGD block inactive and IMPase Li cell inactive.
O=C(CNC(=O)c1ccco1)NCC(=O)OC(C(=O)c1ccccc1)c1ccc(Cl)cc1 (configuration not stated) was read as PNC assembly inh -100, IMPase cell inh inactive, ALDH1A1 inh inconclusive, HPGD block inactive and IMPase Li cell inactive.
`Cn1nnnc1SCC(=O)Nc1cccc([N+](=O)[O-])c1` gave ALDH1A1 inh inconclusive and IMPase Li cell inactive.
CCOC(=O)CSc1nc2c(sc(=S)n2-c2ccc(OCC)cc2)c(=O)[nH]1 was read as ALDH1A1 inh inconclusive and IMPase Li cell inactive.

Assay outcomes (PubChem)
